# Source: PubChem BioAssay
# Pf growth 96h: Primary qHTS for delayed death inhibitors of the malarial parasite plastid, 96 hour incubation. P. falciparum luciferase reporter growth, 96 h. Potency, µM (titrated, usually from 28.7 µM), for the others: at the top dose activity change, negative = inhibition, most hits filed as inhibitors. hit rate 6.9% among 320,000. AID 504834, 2011; further: potency means the concentration at half of the fitted maximal effect; on the % scale 0 is the no-effect control and ±100 the full control effect
#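 Readout is luminescence from an integrated firefly luciferase in P. falciparum. Red cells, 2% hematocrit and 0.05% parasitemia final, were cultured with compound through two parasite generations (96 hours) at 37 C, 5% CO2.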
# CHX counter: Cycloheximide Counterscreen for Small Molecule Inhibitors of Shiga Toxin | hit rate 12% among 300,000 | AID 2314, 2010 | cell reporter, cycloheximide protein synthesis inhibition counterscreen | max response, %; in the data active means max response mostly above about 13%, no sharp cut-off; inactive means mostly below about 14%; further: read at 38.3 µM for the half of the compounds with a filed dose; 0% is about no effect
# Shiga inhibitor: A qHTS for Small Molecule Inhibitors of Shiga Toxin; Vero cells, Shiga toxin protein synthesis inhibition reporter; hit rate 9.2% among 290,000; inhibition, % at 38.7 µM; in the data active means inhibition mostly above about 28%, no sharp cut-off; inactive means mostly below about 43%; further: 0% is about no effect
# Pf growth 48h: Primary qHTS for delayed death inhibitors of the malarial parasite plastid, 48 hour incubation | P. falciparum luciferase growth in erythrocytes, 48 h | Potency, µM (top dose mostly 28.7 µM), for inactives: top-dose activity change, negative = inhibition, hits mostly inhibitors | hit rate 5.9% among 310,000; further: potency means the concentration at half of the fitted maximal effect; on the % scale 0 is the no-effect control and ±100 the full control effect
#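 Firefly luciferase activity from engineered P. falciparum reports growth; inhibitors lower the luminescent signal. Cultures contained 2% hematocrit erythrocytes at 0.1% final parasitemia.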
# The depositor's hits bear a star; i = inactive; ? = inconclusive; nt = no result shown; + = active, no number. This is a sample that favours compounds with a hit; in the whole collection about 21% have one here. Unless noted, the call rests on the fitted dose curve; in most records, active means well fitted inhibition curve with a large enough effect; inconclusive means small, poorly fitted or top-dose-only effect, or another doubt; inactive means no such curve, though single readings can be large or run the other way.
SMILES,Pf growth 96h,CHX counter,Shiga inhibitor,Pf growth 48h
Cc1cn([C@H](C(=O)NCCCCCCCCCCC(=O)N2CCN(C(=O)OC(C)(C)C)CC2)[C@@H](C)O)nn1,9.3µM*,nt,nt,10µM*
COc1ccc(-c2cc(C(=O)N3CC(C)CC(C)C3)c3ccccc3n2)cc1OC (stereo unspecified),10µM*,nt,nt,?
CSc1ncc(C(=O)Nc2cccc(Cl)c2C)c(C)n1,-11%,15,4,-19%
Cc1ccc(-c2cc(C(F)F)nc(NCc3cccnc3)n2)cc1,17%,-1,3,13µM*
O=C(Nc1nc2n(n1)C(c1ccccc1)CC(c1ccc(Cl)cc1)N2)c1ccco1 (stereo unspecified),?,1,19,13µM*
COc1cccc(/C=N/Nc2ccc(C(=O)O)cc2)c1O,-24%,-12,-27,-56%
Cc1ncsc1CCOC(=O)c1ccc(Cl)cc1,29%,35*,69*,41%
CCOc1ccc(CNC(=O)C2Cc3cc(S(=O)(=O)N4CCCCC4)ccc3N2C(C)=O)cc1 (stereo unspecified),10µM*,-1,-7,-20%
Cc1ccc(C(=O)NN=C2CCCCCC2)s1,-22%,47*,59*,2%
CN(C1=C(NC(=O)c2ccc(Cl)cc2)C(=O)c2ccccc2C1=O)c1ccccc1,?,20*,50*,1.9µM*
COc1ccc(-c2cn3nc(SCC(=O)NC4CCCCC4)ccc3n2)cc1,?,50*,95*,92%
Cc1ccc(S(=O)(=O)N2CCCC2)cc1C(=O)N1CCN(Cc2ccccc2)CC1,?,-2,-6,24%
CCOC(=O)CSc1nnc(CNC(=O)c2ccc([N+](=O)[O-])cc2)n1C,4%,-3,-7,-20%
CCCOc1ccc2c(CC)cc(=O)oc2c1C,10%,11*,31,57%
C=CCn1c(CC(C)(C)C)nc2ccccc21,21%,-1,13,-20%
Cc1c(Cl)cccc1NC(=O)Cn1cnc(S(=O)(=O)N2CCCC2)c1,7.4µM*,-1,22,0%
CCn1nc(NS(=O)(=O)c2ccccc2[N+](=O)[O-])c2cc3ccc(C)cc3nc21,?,-2,-10,13%
C/C(CC(=O)Nc1cccc2c1CCCC2)=N\NC(=O)c1ccccc1N,11%,31*,116*,?
Cc1nn(-c2ccccc2)c2c1C(O)n1c(nc3ccccc31)S2 (stereo unspecified),-15%,4,10,1.7µM*
Cc1ccc(N2CN(CCc3ccccc3)CNC2=S)cc1,?,1,-1,9.3µM*
COc1ccc(C(C(N)=O)c2ncc(C(F)(F)F)cc2Cl)cc1OC (stereo unspecified),2%,3,-4,1%
Cc1cc2[nH]c(=O)c(=O)[nH]c2cc1S(=O)(=O)N1CCN(c2cccc(C)c2C)CC1,4.7µM*,1,-5,?
Cc1cccc(C)c1OCC(O)CNS(=O)(=O)c1ccccc1C(=O)N1CCCCC1 (stereo unspecified),12µM*,-1,-6,?
Clc1cc(Cl)c(OCc2nc(-c3ccccn3)no2)cc1Cl,nt,47*,125*,391%
COc1ccc(-c2noc(N3CCC(C(=O)NCCCN4CCCC(C)C4)CC3)n2)cc1 (stereo unspecified),8%,+,18,-5%
SMILES,Pf growth 96h,CHX counter,Shiga inhibitor,Pf growth 48h
COc1cc(/C=C/C(=O)c2ccc(F)cc2)cc(OC)c1OC,3%,-6,-25,?
COc1ccc(OC)c(C2C(C(=O)c3cccs3)=C(O)C(=O)N2CCN2CCOCC2)c1 (stereo unspecified),-2%,5,-4,5%
N=c1c2c3c(sc2ncn1Nc1ccccc1)CCC3,2.9µM*,5,-1,1.7µM*
Cc1ccc(/C=C/C(=O)c2ccc(O)cc2)cc1,45%,28*,49*,128%
O=c1c2ccccc2nc(N/N=C/c2ccc(O)cc2)n1O,3%,3,21,?
CCCS(=O)(=O)c1ccc(COC(=O)c2ccc(NC(C)=O)cc2)cc1,?,13,7,?
CCOC(=O)C1(Cc2ccccc2C)CCCN(C(=O)COC)C1 (stereo unspecified),?,23*,41*,-6%
C/C(=N\N1CCCCCC1)c1c(O)n(-c2ccccc2)c(=O)[nH]c1=O,?,0,-2,?
O=C(CN1CCCCCC1)NN(Cc1ccccc1)c1ccccc1,2%,-1,-13,7%
CC1C(OC(=O)CCC(=O)NC(C)(C)CO)O[C@H]2OC3(C)CC[C@H]4[C@H](C)CCC1C24OO3 (stereo partly specified),?,-3,18,?
Cc1ccc(Cn2ncc3c(N4CCN(CCc5ccccc5)CC4)ncnc32)cc1,?,-2,-3,6.6µM*
COc1ccccc1-c1sc2cc3c(cc2c1C#Cc1ccccn1)OCO3,?,nt,nt,-19%
Cc1nc2ccc(NC(=O)Cc3c(F)cccc3Cl)cc2s1,98%,31*,53*,52%
O=C(Nc1ccccc1-c1ccccc1)C(c1ccccc1)c1ccccc1,1.7µM*,1,-5,?
Cc1cccc(-c2ncc(CN3CCN(CCC(C)C)C(CCO)C3)cn2)c1 (stereo unspecified),?,1,13,?
Cc1ccc(C)c(C(=O)COc2ccc(C)nc2[N+](=O)[O-])c1,?,-3,-8,nt
Cc1ccc(NC(=S)NC(=O)c2c(-c3ccccc3Cl)noc2C)cc1,?,3,-12,10µM*
NC(=O)c1ccsc1NC(=O)CCS(=O)(=O)c1ccc(Cl)cc1,?,nt,nt,-18%
O=C(NC1CCCCCC1)C1CCN(S(=O)(=O)c2ccccc2)CC1,2.9µM*,0,-8,-1%
Cc1noc(C(=O)N2CCN(Cc3ccc4c(c3)OCO4)CC2)c1Cl,5%,8,5,12%
Cc1cc(C(=O)CSc2nnc(-c3ccccc3)n2C)c(C)n1C,-1%,11,22,-2%
CC(C)C1Oc2ccccc2N(CC(=O)N2CCOCC2)C1=O (stereo unspecified),2%,-4,-5,30%
C=CCc1ccccc1OCC(=O)N/N=C/c1ccc(OC(C)=O)cc1OC(C)=O,?,-3,2,?
CCNc1nc(NC(C)(C)C)nc(N2CCCCC2)n1,33%,-3,23,?
CC1CCCCN1CCCNC(=O)CN1C(=O)c2cccnc2Oc2ccc(Cl)cc21 (stereo unspecified),63%,5,0,?
O=C(Nc1nc(-c2cccnc2)cs1)c1ccc([N+](=O)[O-])cc1,12µM*,12,-1,4.7µM*
CCOC(=O)N1CCC(N2Cc3cccc(C(=O)N4CCN(c5cccc(C)c5C)CC4)c3C2=O)CC1,?,-2,14,10µM*
OC(COC1CCCCC1)CN1CCN(c2ccccc2)CC1 (stereo unspecified),nt,-4,6,23%
